# In the library only some 11% were active in any assay of this set; here they are far more common.
# PNC inhibitor: inhibitors of perinucleolar compartment assembly. AID 2417. activity change (PNC), negative = inhibition, % at 10 µM. PC3M PTB-GFP, PNC prevalence imaging, 16 h; hits give low values. 3.1% of 140,000 active;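 active = readout at or below -70, meaning at least 70% loss of cells showing the perinucleolar compartment, a nuclear body marking cancer cells; inconclusive = readout between -30 and a set limit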;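 note: plate controls were DMSO wells for no effect and camptothecin positive control wells for full effect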
#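 PC3M cells stably expressing PTB-GFP, 750–1000 cells/well, treated 16 h at 37 °C with compound (23 nl of library stock), in duplicate. After paraformaldehyde fixation and Hoechst stain, imaged at 20x; PNC prevalence scored by image analysis.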
# CBFb RUNX1 block: blocks binding between human CBF-beta and RUNX1; Q01196+Q13951; AlphaScreen CBFb-His/RUNX1-biotin binding, biochemical; Potency, µM (doses to about 59.8 µM), inactives show top-dose activity, negative = inhibition, actives largely listed as inhibitors; 230,000 tested, under 10 active; AID 1477; note: % of control where 0% means no effect
#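 CBFb-His/RUNX1-biotin, 30 nM each, preincubated 20 min RT; compound 15 min RT; Ni + streptavidin beads 50 ng each, 90 min RT; AlphaScreen read.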
# HPGD block: HPGD (human) dehydrogenase inhibition; 4.3% of 150,000 active; Potency, µM, without a hit: top-dose activity change, negative = inhibition, hits mostly inhibitors; purified HPGD, NADH fluorescence kinetic, PGE2 substrate; P15428; active = well fitted inhibition curve with a large enough effect, not every such curve was filed as active; inconclusive = small, poorly fitted or top-dose-only effect, or another doubt; inactive = no such curve, though single readings can be large or run the other way; note: potency is the fitted concentration of half-maximal effect; % is set by controls: 0 for no effect and ±100 for the full control effect
# Target sequence (P15428 whole entry, looked up): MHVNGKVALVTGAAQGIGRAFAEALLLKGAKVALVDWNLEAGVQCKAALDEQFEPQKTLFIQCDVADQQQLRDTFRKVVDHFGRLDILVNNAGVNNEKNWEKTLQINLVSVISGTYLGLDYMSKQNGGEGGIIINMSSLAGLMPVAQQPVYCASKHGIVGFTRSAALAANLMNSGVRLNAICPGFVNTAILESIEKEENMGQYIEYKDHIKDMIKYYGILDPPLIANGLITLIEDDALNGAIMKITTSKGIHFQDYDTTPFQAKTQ
#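 20 nM HPGD preincubated 15 min at room temperature with compound in 50 mM Tris-HCl pH 8, 0.01% Tween 20. Started with 1 mM NAD+ and 30 uM prostaglandin E2; NADH fluorescence (360/450 nm) read 5 times over 30-s intervals, last minus first.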
# HTT aggregate: inhibitors of mutant huntingtin aggregate formation in PC12 cells. PC12 HttQ103-GFP aggregates, Acumen cytometry, 40 h. Potency, µM (top dose mostly 46.1 µM), for inactives: top-dose activity change, negative = inhibition, most hits filed as inhibitors. 1.1% of 220,000 active; note: potency is the fitted concentration of half-maximal effect; % is set by controls: 0 for no effect and ±100 for the full control effect; nearly all actives have a fitted effect of over 60% in size
#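 Using laser scanning cytometry, GFP-positive aggregates were counted after lysis of PC12 cells induced with 100 nM tebufenozide to express HTT exon 1 Q103–GFP. Compounds were tested in titration.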
# HTT cytoprotect: Huntington cell model cytoprotection by ATP luminescence; PC12 HTT-Q103 induced, cytoprotection, ATP luminescence, 40 h; Potency, µM (top dose mostly 56.4 µM), for the others: cytoprotection (ATP increase), hits mostly activators; 0.14% of 230,000 active; note: potency is the fitted concentration of half-maximal effect; % of control where 0% means no effect; nearly all actives have a fitted effect of over 45% in size
#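 PC12 cells stably carrying ecdysone-inducible Htt exon 1 (Q103)–GFP were induced with 100 nM tebufenozide (final) alongside library compounds in a dose series. Cytoprotection was scored as retained ATP by ATPlite luminescence.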
# ALDH1A1 inh: blocks purified human ALDH1A1 activity | Purified ALDH1A1, NADH fluorescence, propionaldehyde substrate | 7.3% of 220,000 active | AID 1030 | Potency, µM (doses to about 75.3 µM), for inactives: top-dose activity, negative = inhibition, actives largely listed as inhibitors | P00352; active = well fitted inhibition curve with a large enough effect, not every such curve was filed as active; inconclusive = small, poorly fitted or top-dose-only effect, or another doubt; inactive = no such curve, though single readings can be large or run the other way;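 note: potency is the fitted concentration of half-maximal effect; plate controls were no enzyme wells and a reference inhibitor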
# Target sequence (P00352 whole entry, looked up): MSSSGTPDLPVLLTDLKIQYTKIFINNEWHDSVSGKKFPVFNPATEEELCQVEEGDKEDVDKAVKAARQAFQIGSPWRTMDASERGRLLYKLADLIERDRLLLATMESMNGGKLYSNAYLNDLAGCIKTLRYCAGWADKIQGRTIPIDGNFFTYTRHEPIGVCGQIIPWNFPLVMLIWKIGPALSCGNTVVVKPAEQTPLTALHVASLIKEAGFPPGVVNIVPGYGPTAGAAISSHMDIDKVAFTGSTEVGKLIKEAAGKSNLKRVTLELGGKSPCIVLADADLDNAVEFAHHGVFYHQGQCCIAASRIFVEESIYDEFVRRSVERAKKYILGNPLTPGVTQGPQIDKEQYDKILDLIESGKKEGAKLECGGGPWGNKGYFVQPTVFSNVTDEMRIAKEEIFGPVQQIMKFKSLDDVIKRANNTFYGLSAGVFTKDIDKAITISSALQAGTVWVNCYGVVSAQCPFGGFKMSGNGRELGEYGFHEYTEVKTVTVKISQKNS
# The depositor's hits bear a star; ? = inconclusive; . = no result given; [ ] = dose if it differs, or a comment. Unless noted, calls come from the whole dose curve; as a rule, active = well fitted curve in the direction sought with a large enough effect; inconclusive = small, poorly fitted or top-dose-only effect, or another doubt; inactive = no such curve, though single readings can be large; an effect the other way counts as inactive or inconclusive.
SMILES,PNC inhibitor,CBFb RUNX1 block,HPGD block,HTT aggregate,HTT cytoprotect,ALDH1A1 inh
c1ccc(Cn2cc(CN3CCCCO3)c(-c3ccc4c(c3)OCO4)n2)cc1,.,9%,.,14%[9.22 µM],-25%[10 µM],32µM*
COc1ccc(N2CCSC2C(=O)NN)cc1 (centres undefined),15,-16%,-15%,-9%,37%[10 µM],3.2µM*
Cc1nc2cc(-c3ccc(Cl)cc3)nn2c(NCCN(C)C)c1C,.,8%,.,-11%[9.22 µM],-3%[10 µM],?
Cc1ccccc1NC(=O)CN1C(=O)S/C(=C\c2ccc(-c3cc(C(=O)O)ccc3C)o2)C1=O,.,-5%,.,15%,-13%,28µM*
CC(=O)c1ccc2noc(-c3ccc(F)cc3)c2c1,.,1%,.,-13%,7%,?
CC(C)(C)C(=O)C(Oc1cccc2nonc12)n1cncn1 (centres undefined),37,3%,-1%,-9%,-8%[0.074 µM],7%
CC1(CCc2ccccc2)NC(=O)N(CC(=O)Nc2ccc(S(N)(=O)=O)cc2)C1=O (centres undefined),.,-1%,.,-2%,-4%,13%
CC(C)c1ccccc1-n1c(SCc2cc(=O)oc3ccc4ccccc4c23)nnc1-c1cccnc1,?,-10%,?,13%,-15%[10 µM],6%
Cn1cc([N+](=O)[O-])c(C(=O)Nc2ccc(C(=O)N3CCCCC3)cc2)n1,?,-6%,0.4µM*,?,7%[10 µM],-12%
Cc1ccc(C(=O)OCn2ncc(Cl)c(Cl)c2=O)cc1,?,-2%,28µM*,?,0%,1.4µM*
Cc1ccccc1OCC(=O)NCC(=O)N/N=C/c1ccc(Br)o1,-114*,2%,0%,-4%,.,4%
Cc1cc(NS(=O)(=O)c2ccc(Nc3nc(-c4sc(N)nc4C)cs3)cc2)no1,7,-10%,-17%,3%,0%,1%
O=c1c(-c2cccs2)nc2cnc(Oc3cccc(Cl)c3)nc2n1C1CC1,.,.,?,.,8%,?
Cc1noc(C)c1C(=O)N1CCC2(CCN(Cc3ccccc3)CC2)CC1,.,.,-6%,.,-22%,6%
Cc1ccc(NC(=S)NC2CCN(Cc3ccccc3)CC2)c(C)c1,?,1%,1%,29%,.,-10%
Cc1ccc(-c2csc(N3N=C(c4ccccc4)/C(=C\c4ccc(N(C)C)cc4)C3=O)n2)cc1,11,-7%,-4%,9%,-4%,3.5µM*
CC(NC(=O)COC(=O)Cc1ccc(-c2ccccc2)cc1)c1ccccc1 (centres undefined),-9,9%,3%,-5%,3%[10 µM],3%
c1ccc(C[n+]2csc3ccccc32)cc1,32,-23%,14µM*,-11%,20%,2.2µM*
N#CC1=C(N)OC(c2ccccc2)=C(C#N)C1c1ccc2c(c1)OCO2 (centres undefined),1,0%,14µM*,8%,-2%,1µM*
CSC(=NC#N)N1CCN(c2ccccn2)CC1,.,-1%,.,22%[9.22 µM],?,18µM*
[N-]=[N+]=Nc1ccc(C(=O)CSC[C@@H](NC(=O)CC[C@@H](N)C(=O)O)C(=O)NCC(=O)O)cc1,.,.,.,.,-6%[1.9 µM],.
CCN(CC)S(=O)(=O)c1cccc(-c2n[nH]c(=S)n2/N=C/c2ccc(OC(F)F)cc2)c1,72,-4%,3.2µM*,22µM*,-2%[1.9 µM],?
Cc1ccc(/C=N/NC(=O)NC2CCCCC2)o1,.,6%,.,10%,-12%[10 µM],3.5µM*
CCCn1c(C)nc2c(NCCCN3CCCCC3C)nc(C)nc21 (centres undefined),.,-4%,-6%,.,10%,5%
N[C@H](Cc1c[nH]c2ccccc12)C(=O)O,.,?,-6%,32µM*,-111%,1%
SMILES,PNC inhibitor,CBFb RUNX1 block,HPGD block,HTT aggregate,HTT cytoprotect,ALDH1A1 inh
O=C(CCSCCC(=O)NCc1ccco1)NCc1ccco1,27,-5%,16µM*,2%,0%,18µM*
CC(=O)Nc1sc2c(c1C#N)CCC2,.,0%,.,-4%,-12%[10 µM],-1%
Clc1ccccc1-c1nnn(Cc2ccc(-c3nn[nH]n3)cc2)n1,17,?,13µM*,0%,4%[0.074 µM],16µM*
CN1CCN(c2nc3c(c(=O)[nH]c(=O)n3C)n2CCOc2ccccc2)CC1,37,1%,-12%,-11%,-19%[10 µM],10%
Cc1csc(NC(=O)CSc2nnc(-c3ccncc3)n2C)n1,-28,-2%,-10%,0.0008µM*,0%,6%
Cc1cccc(Nc2nnc(SC/C(O)=C(\C#N)c3nc4ccccc4[nH]3)s2)c1,?,0%,?,7%,11%[10 µM],?
O=C1C=C(c2cccs2)CC(c2cccs2)C1n1cnc([N+](=O)[O-])c1 (centres undefined),21,0%,-15%,6%,-8%,28µM*
Cc1nn2c(C(F)(F)F)cc(-c3ccc(Cl)cc3)nc2c1C(=O)N1CCOCC1,?,1%,?,-1%,-22%,11µM*
CCC(CC)C(=O)Nc1cccc(C(=O)NCc2ccco2)c1,-115*,6%,-4%,18%,-6%[10 µM],-15%
Cc1ccc(Cn2nnc3c(=O)[nH]c(C(=O)NCc4ccco4)nc32)cc1,32,-5%,-25%,-14%,-19%,4%
COC(=O)[C@@]1(Cc2ccccc2)[C@H]2c3cc(C(=O)N(C)C)n(C[C@H](O)CO)c3C[C@H]2CN1C(=O)c1ccccc1,.,8%,-7%,.,-7%,-2%
Cc1cc(=O)oc2cc(OC3C=CC(C#CC(C)(C)C)OC3CO)ccc12 (centres undefined),.,-1%[13.1 µM],.,.,-10%[10 µM],0%[13.5 µM]
CCc1ccccc1NC(=O)CN1C(=O)C2CCCN2c2ncc(Cl)cc21 (centres undefined),?,6%,-10%,-4%,23%[10 µM],18µM*
COc1ccc(N2C(=O)C(Cl)=C(Nc3ccccc3O)C2=O)cc1,?,-12%,14µM*,?,?,16µM*
Cc1ccc(S(=O)(=O)NN=C2C3CC4CC(C3)CC2C4)cc1[N+](=O)[O-],16,-1%,-17%,5%,11%[10 µM],18µM*
CC(C)(C)c1ccc(S(=O)(=O)N2CCC(CO)(CC3CCCCO3)CC2)cc1 (centres undefined),.,-4%,.,10%[9.22 µM],17%[10 µM],0.32µM*
CC(=NCCN1CCN(C(C)=C2C(=O)c3ccccc3C2=O)CC1)C1=C(O)CC(C)(C)CC1=O,?,-2%,-7%,9%,.,?
COC(=O)[C@H](C)NC(=O)C/C=C\[C@@H](C)[C@@H](CO)OC,.,12%[13.1 µM],.,.,?,8%[13.5 µM]
O=C(COC(=O)Cn1cnc2ccccc21)Nc1ccc2c(c1)OCCO2,33,5%,-6%,5%,2%,28µM*

# Compound activity as filed in PubChem BioAssay.
